# Experimental data from ChEMBL document CHEMBL3988442, “University of Dundee, Small-Polar-MMV Screening Library” (2021).
# Screen size: about 66,000 compounds; about 960 (1.5%) showed an effect of 50% or more. The full list was thinned out, with strong results kept by preference.
# System: Trypanosoma brucei
# Assay: Trypanosoma brucei 72 hour study
# Assay type: functional, organism-based
# Design: scale not given: in the data most compounds retested in dose-response had high values
smiles,measurement,setting,value
CN1CC2(CCN(C(=O)c3cccnc3)CC2)c2cccc(F)c21.Cl,Percent Effect,"30.3 µM, […]",-15.84%
COc1cccc(CNc2cc(CO)ccc2Cl)c1,Percent Effect,"30.3 µM, […]",-53.68%
CC(C)c1nn(C)cc1CNCc1cccnc1N(C)C.Cl,Percent Effect,"30 µM, 30.03 µM",-46.74%
CCCNC(=O)C1CCN(CC(O)c2ccc(C(F)(F)F)cc2)CC1 (stereo not drawn),Percent Effect,"30.3 µM, […]",11.33%
O=C(O)C(F)(F)F.O=C(O)C(F)(F)F.c1csc(CN2Cc3nc(CN4CCCC4)oc3C2)c1,Percent Effect,"30.3 µM, […]",-24.4%
O=C(O)C(F)(F)F.O=C(O)C(F)(F)F.O=C(O)CN1CCCC2(CCN2Cc2cccc(F)c2)C1 (stereo not drawn),Percent Effect,"30.3 µM, […]",-49.81%
CO[C@H]1CCN(c2ccc(C)nn2)[C@H]1Cc1cnn(C)c1,Percent Effect,"30 µM, 30.03 µM",12.56%
Fc1ccccc1CN(CCCn1ccnc1)CC1CCOC1.O=C(O)CC(O)(CC(=O)O)C(=O)O (stereo not drawn),Percent Effect,"30.3 µM, […]",-0.3397%
Cc1cc(CCC(=O)O)nc(C2CCCN2c2ccnc(C)n2)n1 (stereo not drawn),Percent Effect,"30.3 µM, […]",3.845%
Cl.Cl.c1cn(-c2cnc(C3CCNCC3)cn2)cn1,Percent Effect,"30.3 µM, […]",-23.68%
CC(C)(C)c1ccc(OCC(N)=O)c(CN2C[C@H]3C[C@H](O)C[C@H]3C2)c1,Percent Effect,"30.3 µM, […]",-10.55%
COc1ccc(C(=O)N2C[C@@H](NC(=O)N(C)C)[C@H](C(C)C)C2)c(OC)n1,Percent Effect,"30 µM, 30.03 µM",-11.49%
Cc1nc(CN(C)C2CCN(Cc3ccc4ccccc4n3)C2)no1 (stereo not drawn),Percent Effect,"30.3 µM, […]",99.64%
Cc1nc(CN(C)C2CCN(Cc3nc4ccccc4s3)C2)no1 (stereo not drawn),Percent Effect,"30 µM, 30.03 µM",13.35%
Cc1nc(CN(C)C2CCN(Cc3nc4ccccc4n3C)C2)no1 (stereo not drawn),Percent Effect,10 µM,-9.408%
same,Percent Effect,"30.3 µM, […]",44.6%
Cc1nc(CN2CCCC(N(C)Cc3cscn3)C2)no1 (stereo not drawn),Percent Effect,"30 µM, 30.03 µM",106.7%
Cc1cc(CN(C)C2CCCN(Cc3noc(C)n3)C2)no1 (stereo not drawn),Percent Effect,"30.3 µM, […]",-25.02%
CN(Cc1cscn1)C1CCCN(Cc2noc(C3CC3)n2)C1 (stereo not drawn),Percent Effect,"30 µM, 30.03 µM",-28.03%
Cc1occc1C(=O)N1C[C@@H]2OCCN(c3ncccn3)[C@@H]2C1.O=C(O)C(F)(F)F,Percent Effect,"30.3 µM, […]",-9.285%
Cc1c[nH]nc1C1CCCN1Cc1ccncc1 (stereo not drawn),Percent Effect,"30.3 µM, […]",-23.61%
CCCN1CCC(NC(=O)c2csc(C)c2-c2ccccc2)CC1,Percent Effect,"30.3 µM, […]",-89.86%
CCc1[nH]c2c(CNc3nccc(N)n3)cc(F)cc2c1C,Percent Effect,"30 µM, 30.03 µM",24.46%
COCC1c2c(cnn2CC2CC2)CCN1Cc1nccs1.O=C(O)C(F)(F)F.O=C(O)C(F)(F)F (stereo not drawn),Percent Effect,"30 µM, 30.03 µM",52.09%
COc1cc(N2CC[C@@H]3O[C@H](C(=O)N(C)C)C[C@@H]32)ncn1.O=C(O)C(F)(F)F,Percent Effect,"30.3 µM, […]",-9.278%
COc1c(C)cnc(CN(C)C2CCN(C3CCOCC3)CC2)c1C,Percent Effect,"30 µM, 30.03 µM",-11.24%
Cl.c1nnc(Nc2cncc(C3CCCN3)n2)s1 (stereo not drawn),Percent Effect,"30.3 µM, […]",-8.347%
Cc1nc(NCc2cccnc2)cc(C2COCCN2)n1 (stereo not drawn),Percent Effect,"30.3 µM, […]",-2.285%
CS(=O)(=O)c1ccc(-c2cnc(C3CCCN3)cn2)cc1.Cl (stereo not drawn),Percent Effect,"30.3 µM, […]",-27.05%
Cc1noc(C)c1CN1C[C@@H]2COC[C@H](C(=O)N3CCOCC3)[C@@H]2C1.O=C(O)C(F)(F)F,Percent Effect,"30.3 µM, […]",-95.08%
COCCN1CC[C@H](OC)[C@@H]1Cc1ccccc1.O=C(O)C(F)(F)F,Percent Effect,"30 µM, 30.03 µM",-24.73%
Cn1nc(C(=O)NCc2cccs2)c2c1CCS(=O)(=O)C2,Percent Effect,"30.3 µM, […]",-10.45%
CC(C)CC(=O)NC[C@H]1CC[C@H](C(c2ccccn2)N(C)C)CC1 (stereo partly drawn),Percent Effect,"30.3 µM, […]",-15.36%
C1CCCN(CC2CCCN(Cc3noc(C4CC4)n3)C2)CC1 (stereo not drawn),Percent Effect,"30.3 µM, […]",63.76%
Cc1ccc(S(=O)(=O)N2CCC(S(=O)(=O)c3nncn3C)CC2)cc1C,Percent Effect,"30 µM, 30.03 µM",-15.11%
Cn1cc(-c2csc(N3CCCCCC3)n2)cn1,Percent Effect,"30 µM, 30.03 µM",99.99%
Cc1nc(CCNC(=O)C(N)c2c(C)n[nH]c2C)sc1C (stereo not drawn),Percent Effect,"30.3 µM, […]",-1.575%
Cc1cc(-c2cnc(NCc3ccc4c(c3)OCO4)nc2C(C)C)on1,Percent Effect,"30.3 µM, […]",70.78%
Cn1ccnc1C(=O)N[C@@H]1CN(CC2CCOCC2)[C@@H]2CCCO[C@@H]21.O=C(O)C(F)(F)F,Percent Effect,"30.3 µM, […]",-79.05%
COc1cc(C(=O)N(Cc2ccco2)C2CC2)cc(OC)c1OC,Percent Effect,"30 µM, 30.03 µM",-6.757%
Cc1ccc(N2CCC(c3cc(Cc4ccccc4)n[nH]3)CC2)nn1,Percent Effect,"30.3 µM, […]",-45.15%
Cc1ccc2c(n1)N(CCN(C)C)CCN(C(=O)c1ccc[nH]1)C2.O=C(O)C(F)(F)F.O=C(O)C(F)(F)F,Percent Effect,"30 µM, 30.03 µM",4.99%
Fc1cccc(N2CCCC3(C2)CN(c2ncccn2)CCO3)c1.O=C(O)C(F)(F)F.O=C(O)C(F)(F)F (stereo not drawn),Percent Effect,"30 µM, 30.03 µM",-26.54%
C[C@@H]1CN(CCOc2ccc(Cl)cc2)CC[C@@]1(O)C1CCOCC1,Percent Effect,"30 µM, 30.03 µM",-42.79%
Br.Cc1c(NC(=O)CN2CCN(C3CCCC3)C(=O)C2)cnn1C,Percent Effect,"30.3 µM, […]",-20.91%
CCc1cc(CNC(=O)c2cc(NC(=O)C(C)C)ccc2Cl)[nH]n1,Percent Effect,"30.3 µM, […]",61.59%
Cc1ccc(CN2C[C@@H]3[C@@H](C(=O)NCC(C)C)CCS(=O)(=O)[C@@H]3C2)cc1.O=C(O)C(F)(F)F,Percent Effect,"30.3 µM, […]",-11.51%
O=C(NCC1OCCc2cn(CC3CC3)nc21)c1ccsc1 (stereo not drawn),Percent Effect,"30 µM, 30.03 µM",104.3%
CCCc1cc(=O)[nH]c(-n2nc(C3CC3)cc2N)n1,Percent Effect,"30 µM, 30.03 µM",78.26%
CN(CCO)CC1COCCN1C(=O)C1CCCCC1.O=CO (stereo not drawn),Percent Effect,"30 µM, 30.03 µM",-4.713%
Cl.c1cc(NCc2ccncc2)nc(C2CCCNC2)c1 (stereo not drawn),Percent Effect,"30.3 µM, […]",-1.5%
CC(Nc1ccc(C#N)cc1F)c1cccc(S(N)(=O)=O)c1 (stereo not drawn),Percent Effect,"30 µM, 30.03 µM",35.16%
Cc1cc(NC2CCc3ncnn3C2)n2ncnc2n1 (stereo not drawn),Percent Effect,"30 µM, 30.03 µM",-36.85%
CC(C)N1CCN(C(=O)c2csc3nc(-c4ccc(Cl)cc4)cn23)CC1,Percent Effect,"30 µM, 30.03 µM",-14.99%
CN(C)c1cccc(C2CCCN2CCCN2CCOC2=O)c1 (stereo not drawn),Percent Effect,"30.3 µM, […]",100.6%
CSc1nccc(N2CCC3(CCCN(Cc4ccc(F)cc4)C3)C2)n1 (stereo not drawn),Percent Effect,"30.3 µM, […]",100.4%
Cc1occc1C(=O)N1CCC[C@]2(C[C@@H](OCc3ccccn3)CO2)C1.O=C(O)C(F)(F)F,Percent Effect,"30.3 µM, […]",-89.01%
CN(C)[C@@H]1CN(Cc2ccc(O)cc2)C[C@H]1c1cn(C)c2ccccc12.Cl,Percent Effect,"30.3 µM, […]",10.26%
CCOCC1CN(c2ccncn2)Cc2cnn(CC)c21.O=C(O)C(F)(F)F.O=C(O)C(F)(F)F (stereo not drawn),Percent Effect,"30 µM, 30.03 µM",24.08%
CCCNC(=O)c1cc2c(c3ccccc3n2C)n1C(=O)N(C)C,Percent Effect,"30.3 µM, […]",27.2%
CC(C)Oc1cc(N2C[C@H](C3CC3)[C@@H](N)C2)nc(N)n1,Percent Effect,"30 µM, 30.03 µM",88.99%
CN(C)CCn1c2c(ccc1=O)CC(NC(=O)NC1CCCC1)CC2.O=C(O)C(F)(F)F (stereo not drawn),Percent Effect,"30.3 µM, […]",-38.22%
CN(C)c1nc2c(c(N3CCc4ccccc4C3)n1)CCNC2,Percent Effect,"30 µM, 30.03 µM",100.4%
CCNC(=O)[C@@H]1C[C@H](N)CN1Cc1ccc(Sc2ccc(C)cc2)o1,Percent Effect,"30.3 µM, […]",18.4%
COc1cc(CCC(=O)N2CCC(c3cc4ncccc4[nH]3)CC2)on1,Percent Effect,"30.3 µM, […]",13.01%
COC1COC2(CCN(C(=O)c3ccccc3F)CC2)C1 (stereo not drawn),Percent Effect,"30.3 µM, […]",-57.28%
Cc1nc[nH]c1CN1CCC2(CC1)CC(Nc1ncccn1)CO2.O=C(O)C(F)(F)F (stereo not drawn),Percent Effect,"30 µM, 30.03 µM",-22.29%
Cn1cc(CN2CCC(F)(F)C3(CCN(c4ccccn4)C3)C2)cn1.O=C(O)C(F)(F)F.O=C(O)C(F)(F)F (stereo not drawn),Percent Effect,"30.3 µM, […]",-14.43%
Br.O=C(CN(C1=NCCCC1)c1ccccc1)c1ccccc1,Percent Effect,"30 µM, 30.03 µM",-30.63%
O=C(NCCc1nnc2n1CCC2)NCC1(c2ccccc2)CC1,Percent Effect,"30.3 µM, […]",3.515%
COc1ncc(-c2cc(-c3ccn(C)c3)nc(N)c2C#N)cn1,Percent Effect,"30 µM, 30.03 µM",-14.16%
COCCN1C(=O)C[C@H]2[C@H]1CCN2Cc1cccc(C#N)c1.O=C(O)C(F)(F)F,Percent Effect,"30 µM, 30.03 µM",17.08%
CCNC(=O)N1CC(c2nc(Cc3ccccc3)no2)C1,Percent Effect,"30.3 µM, […]",0.6321%
Cl.Cl.Cn1nc(C2CNCCO2)cc1CCOc1ccc(Cl)cc1 (stereo not drawn),Percent Effect,"30.3 µM, […]",53.46%
COCCC(=O)N[C@H]1CC[C@H](Nc2nccc(-c3ccncc3)n2)C1,Percent Effect,"30 µM, 30.03 µM",-1.414%
CN(C)C(=O)[C@]12CCCN(CC3CC3)C[C@H]1CN(c1ccccn1)C2.O=C(O)C(F)(F)F.O=C(O)C(F)(F)F,Percent Effect,"30.3 µM, […]",0.08001%
CN(Cc1ccc(N(C)C)cc1)C(=O)CSc1ccc(Br)cc1,Percent Effect,"30.3 µM, […]",12.7%
CCOC(=O)N1CCc2ccccc2C12CCNCC2.Cl,Percent Effect,"30.3 µM, […]",-45.47%
Cc1ccc(-c2nnc(CN3CC(n4cc(C)cn4)C3)o2)cc1,Percent Effect,"30 µM, 30.03 µM",-4.601%
Cn1cc(CCC(=O)N2C[C@H]3CC[C@@H]2CN(Cc2cccnc2)C3)cn1,Percent Effect,"30 µM, 30.03 µM",-23.98%
CCCC(=O)N(CCCN1CCOCC1)c1nc2c(C)ccc(Cl)c2s1.Cl,Percent Effect,"30.3 µM, […]",71.42%
CCCS(=O)(=O)N1C[C@@H](c2ccccc2)[C@@]2(CCNC2=O)C1,Percent Effect,"30.3 µM, […]",-54.35%
CCSc1cncc(N2CCC(NC(=O)C3CCCCC3)CC2)n1,Percent Effect,"30.3 µM, […]",77.16%
Cn1nc(CN2CCCN(C3CCCC3)CC2)c2c(Cl)cccc21,Percent Effect,"30.3 µM, […]",100.6%
CC[C@@H]1N(Cc2ccc(F)cc2)CCC[C@]12CCC(=O)N2CCOC.O=C(O)C(F)(F)F,Percent Effect,"30.3 µM, […]",-80.81%
O=C(O)C(F)(F)F.c1cnc(N2CCO[C@H]3CN(CC4CCOC4)C[C@H]32)cn1 (stereo partly drawn),Percent Effect,"30.3 µM, […]",-89.28%
O=C(O)C(F)(F)F.O=C([C@@H]1CC[C@@H]2[C@@H](CCN2c2ccncn2)O1)N1CCCCO1,Percent Effect,"30.3 µM, […]",-55.7%
CCCN1CCC(Nc2cc(-c3ccccc3)ccc2OC)CC1,Percent Effect,"30.3 µM, […]",57.37%
Cc1nc(CN2CCO[C@H]3[C@H](OCC(=O)N(C)C)CC[C@@H]32)cs1.O=C(O)C(F)(F)F,Percent Effect,"30 µM, 30.03 µM",-32.64%
Cl.O=C(NCc1ccccc1)C1=NOC2(CCNC2)C1 (stereo not drawn),Percent Effect,"30 µM, 30.03 µM",2.25%
O=C(Nc1ccccc1Cl)N1CCN(CC2CC2)[C@@H]2CS(=O)(=O)C[C@@H]21,Percent Effect,"30 µM, 30.03 µM",-39.32%
CCOc1ccc(C(=O)N2CCCC(c3nccn3C)C2)cc1OCC (stereo not drawn),Percent Effect,"30 µM, 30.03 µM",-33.07%
Cn1cc(CN2CCC(F)(F)C3(CCN(c4ncc(F)cn4)C3)C2)cn1.O=C(O)C(F)(F)F (stereo not drawn),Percent Effect,"30.3 µM, […]",-7.399%
CN1CCN([C@@H]2CCN(CC3=Cc4cc(Cl)ccc4OC3)C[C@H]2O)CC1,Percent Effect,"30.3 µM, […]",22.23%
Cc1cccc(CN2C[C@@H]3CN(C(=O)c4ccco4)C[C@@H]3C2=O)n1.O=C(O)C(F)(F)F,Percent Effect,"30.3 µM, […]",-11.66%
O=C(O)C(F)(F)F.c1ccc2c(c1)N(CC1CCOC1)CC21CCN(c2cnccn2)CC1 (stereo not drawn),Percent Effect,"30.3 µM, […]",99.95%
O=C(Cc1cccnc1)NC1COc2ccccc2C1=O (stereo not drawn),Percent Effect,"30.3 µM, […]",-65.37%
CCc1nc(-c2cncnc2C2CCCNC2)no1.Cl (stereo not drawn),Percent Effect,"30.3 µM, […]",10%
